# Assay outcomes from PubChem BioAssay.
# Only some compounds are listed: those with a hit (about 18% of all), similar ones and a draw of the others.
# IL-1B inflam inh: inhibitors of inflammasome signaling (IL-1 beta secretion); 360,000 tested, 4.7% active; activity change, % at 57.5 µM; THP-1 LPS/ATP IL-1B secretion, AlphaLISA, 16 h; hits give low values; in the data active means activity change below about -50%; inconclusive means mostly about -30% to -49%; further: on the % scale 0 is the no-effect control and ±100 the full control effect
#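 Secreted IL-1B measured by AlphaLISA bead assay after 16 h compound exposure of THP-1 cells; compounds (final up to 57.5 uM) added 1 h before LPS (250 ng/mL) and ATP (1.25 mM) stimulation; lower signal means less secretion.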
# TGFb SMAD3 inh: TGF-b pathway inhibition; HepG2 CAGA-GFP TGF-b/SMAD3 reporter, GFP fluorescence, 18 h; TGF-beta stimulated, 500 pg/mL final; Potency, µM (highest dose often 46.1 µM), for the others: at the top dose activity, negative = inhibition, actives largely listed as inhibitors; 410,000 tested, 1.2% active; AID 588855; further: potency means the concentration at half of the fitted maximal effect; on the % scale 0 is the no-effect control and ±100 the full control effect; nearly all actives have a fitted effect of over 65% in size
#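 Inhibition of TGF-beta-driven CAGA-GFP reporter expression in HEPG2 cells is measured by cellular GFP fluorescence after 18 h stimulation with 500 pg/mL recombinant TGF-beta in 1% FBS medium at 37 degrees C.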
# TDP1 inh: inhibitors of human tyrosyl-DNA phosphodiesterase TDP1; AID 485290; 350,000 tested, 0.28% active; Potency, µM (series often up to 130 µM), inactives show at the highest dose activity change, negative = inhibition, actives largely listed as inhibitors; recombinant TDP1, AlphaScreen DNA substrate cleavage; Q9NUW8; further: potency means the concentration at half of the fitted maximal effect; on the % scale 0 is the no-effect control and ±100 the full control effect; nearly all actives have a fitted effect of over 40% in size
# Target sequence (Q9NUW8 whole entry, looked up): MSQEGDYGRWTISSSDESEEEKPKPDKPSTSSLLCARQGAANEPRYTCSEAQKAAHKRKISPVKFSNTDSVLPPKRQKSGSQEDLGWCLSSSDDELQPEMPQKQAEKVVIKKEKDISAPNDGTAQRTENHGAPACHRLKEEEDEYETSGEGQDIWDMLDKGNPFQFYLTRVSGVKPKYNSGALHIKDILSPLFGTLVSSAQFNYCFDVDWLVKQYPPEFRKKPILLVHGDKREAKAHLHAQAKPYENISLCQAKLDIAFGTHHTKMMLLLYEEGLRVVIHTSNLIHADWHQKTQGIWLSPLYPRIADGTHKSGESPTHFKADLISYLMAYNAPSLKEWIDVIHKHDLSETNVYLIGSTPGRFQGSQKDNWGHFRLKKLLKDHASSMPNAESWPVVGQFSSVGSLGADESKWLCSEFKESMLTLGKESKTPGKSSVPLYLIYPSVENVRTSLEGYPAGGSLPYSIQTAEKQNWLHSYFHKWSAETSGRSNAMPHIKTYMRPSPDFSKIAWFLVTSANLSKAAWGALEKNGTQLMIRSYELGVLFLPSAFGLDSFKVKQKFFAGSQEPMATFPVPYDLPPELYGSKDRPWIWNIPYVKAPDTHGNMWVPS
#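 Signal: AlphaScreen proximity between streptavidin donor and anti-FITC acceptor beads on intact substrate. Reaction: Tdp1 1 nM, substrate 15 nM final, 5 min RT after 15 min compound preincubation.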
# TDP1 cell noCPT: qHTS for Inhibitors of human tyrosyl-DNA phosphodiesterase 1 (TDP1): qHTS in cells in absence of CPT; 420,000 tested, 15% active; DT40 Tdp1-/- hTDP1 cells, no CPT, ATP luminescence, 48 h; Potency, µM (top dose mostly 46.2 µM), without a hit: top-dose activity change, negative = growth inhibition, hits mostly inhibitors; further: potency means the concentration at half of the fitted maximal effect; on the % scale 0 is the no-effect control and ±100 the full control effect; nearly all actives have a fitted effect of over 55% in size
#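 Camptothecin absent (DMSO only). Human TDP1-complemented DT40 knockout cells, 400 cells/well, 37 °C for minimum 48 hr; ATP measured via CellTiter-Glo, 30 min dark incubation, luminescence.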
# DT40 TDP1 CPT: growth inhibition of DT40 Tdp1-/-;hTDP1 cells with camptothecin (screen for TDP1 inhibitors); chicken DT40 Tdp1-/-;hTDP1 cells + 20 nM CPT, ATP luminescence, 48 h; Potency, µM (titrated, usually from 46.2 µM), inactives show top-dose activity change, negative = growth inhibition, actives largely listed as inhibitors; 420,000 tested, 12% active; further: potency means the concentration at half of the fitted maximal effect; on the % scale 0 is the no-effect control and ±100 the full control effect; nearly all actives have a fitted effect of over 55% in size
#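 Chicken DT40 Tdp1-/- cells stably complemented with human TDP1 were seeded at 400 cells/well in medium containing 20 nM camptothecin, exposed to pin-transferred compounds, and grown at 37 °C for at least 48 hr. Viability was read as ATP luminescence.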
# HepG2 tox: kills HepG2 cells in TGF-b inhibitor counter-screen; 410,000 tested, 0.76% active; Potency, µM (top dose mostly 46.1 µM), without a hit: at the top dose activity change, negative = cytotoxicity, most hits filed as cytotoxic; HepG2 CAGA-GFP viability, ATP luminescence, 18 h; further: potency means the concentration at half of the fitted maximal effect
#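 HepG2 CAGA-GFP cells (1000/well, DMEM with 1% FBS) received compound, then TGF-beta at 500 pg/mL final, and were incubated 18 hours at 37 degrees C. Viability was read by CellTiter-Glo luminescence. Media-only wells were set as complete cell-killing and DMSO as no toxicity.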
# * marks the source's active call; other numbers are inactive results; i = inactive; ? = inconclusive; nt = no result given; [ ] = remark or other dose. Unless noted, the call rests on the fitted dose curve; in most records, active means well fitted curve in the direction sought with a large enough effect; inconclusive means small, poorly fitted or top-dose-only effect, or another doubt; inactive means no such curve, though single readings can be large; an effect the other way counts as inactive or inconclusive.
SMILES,IL-1B inflam inh,TGFb SMAD3 inh,TDP1 inh,TDP1 cell noCPT,DT40 TDP1 CPT,HepG2 tox
CCOc1ccc(S(=O)(=O)N2CCN(C(=O)c3ccc(C)c(S(=O)(=O)N4CCOCC4)c3)CC2)cc1,-4,?,-4%,18µM*,26µM*,-3%
O=C(Cn1cnc2ccccc21)N/N=C/c1ccccc1[N+](=O)[O-],0,13%,3%,-2%,6%,25%
CCn1nc(C)c2c(-c3ccccc3)cc(=O)n(C(C)C(=O)Nc3ccc(OC)c(OC)c3)c21 (centres undefined),nt,4%,1%,16µM*,10µM*,3%
CCCCCCc1cc2cc(-c3nnc(-c4ccccc4OC)o3)c(=O)oc2cc1O,1,14%,-5%,16µM*,?,-102%
O=C(c1cc(S(=O)(=O)N2CCCC2)c[nH]1)N1CCN(c2cccc(Cl)c2)CC1,nt,?,0%,-65%,?,-20%
CC(=O)c1cccc(NC(=O)c2ccc(-c3c(C)noc3C)c3ccoc23)c1,77,19%,nt,?,16µM*,-15%
O=C(NCc1ccccc1Br)c1ccc2c(c1)OCCO2,3,-2%,nt,-14%,4%,-13%
O=C(Cc1ccc(S(=O)(=O)N2CCOCC2)s1)N1CCN(S(=O)(=O)c2cccc([N+](=O)[O-])c2)CC1,-10,2%,-11%[0.505 µM],-23%,-20%,3%
C[C@@H]1C(=O)OC[C@H]1NC(=O)OCc1ccccc1,19,0%,0%,16%,7%,-10%
COC(=O)c1cc2sccc2n1CC(=O)Nc1cc(Cl)ccc1OC,nt,?,-5%,10µM*,12µM*,-34%
CCc1ccc2oc(=O)cc(CN3CCN(c4ccc(F)cc4)CC3)c2c1,11,4%,5%,16µM*,?,-4%
CCC(=O)N1CCc2cc(CNS(=O)(=O)c3ccc(NC(=O)CC(C)C)cc3)ccc21,nt,?,3%,18µM*,21µM*,-29%
Cc1cccc(NC(=O)c2oc3ccccc3c2NC(=O)c2cc(=O)c3ccccc3o2)c1,nt,3%,0%,0%,-8%,-1%
COC(=O)c1ccc(CSc2nc3ccccc3[nH]2)o1,6,-9%,4%,-8%,-24%,-20%
COc1ccc(N2C[C@H](Cc3ccccc3)[C@@H](CC(=O)Nc3ccccc3)C2=O)cc1,-6,3%,nt,21µM*,?,-10%
Cc1c(C(=O)O)sc2nc(/C=C/c3cccc(F)c3)[nH]c(=O)c12,35,-14%,nt,-18%,-28%,-19%
COC(=O)c1ccc(N2CCN(S(=O)(=O)c3ccc4ccccc4c3)CC2)c([N+](=O)[O-])c1,-13,-15%,4%,21µM*,16µM*,-2%
CN1OC[C@@H]2CN(Cc3cc(Cl)cc(Cl)c3)[C@H](c3cccc(Br)c3)C[C@@H]21,-27,-13%,nt,21µM*,?,-39%
CN(C)c1cccc(NC(=O)C2Cc3c(-c4cccnc4)ccnc3O2)c1 (centres undefined),-8,6%,nt,0%,8%,4%
CCOc1ccccc1NC(=O)CN1CCC(NC(=O)c2ccccc2)CC1,-4,2%,3%,?,?,-13%
